Data reported in PubChem BioAssay AID1963321 (National Center for Advancing Translational Sciences (NCATS), 2024).
Results filed as inconclusive are left out. A call without a number means that no potency is given here. Active and inactive are the calls of the source. Calls follow the shape of the full dose curve.

The compounds below were run against cAMP-dependent protein kinase catalytic subunit alpha (Homo sapiens) (UniProt P17612) (assay: Protein Kinase A (PKA-HiBiT) enzymatic inhibition screen - Functional assay). Conditions: luminescence; series mostly up to 57.5 µM.
From the text: National Center for Advancing Translational Sciences (NCATS),
National Institute of Health (NIH), Maryland
Discovery and optimization of novel protein-binding ligands underlies many of the methods and applications of biology, drug discovery, clinical diagnostics, and environmental toxicology. Assays for detecting the interaction of, for example, a molecule with a macromolecular target also referred to here as the target of interest (TOI) is dependent on a compatible output technology. Depending on the nature and knowledge surrounding the TOI, whether a receptor, enzyme, regulatory subunit or scaffold, or a sequence-defined nucleic acid folded into a complex tertiary structure, assay strategies can vary widely.
Here we exploit ligand-biased changes in the structural dynamics of the target protein to control reporter alpha complementation allowing a non-competitive, non-functional, non-separation measure of ligand-target interaction.
Using a chemical library of >1,200 compounds enriched for scaffolds known to be associated with the inhibition of firefly luciferase (FLuc) activity (PubChem AIDs 2309) we first illustrate and compare the Structural Dynamics Response (SDR) assay vs. the standard functional FLuc enzyme assay (2). Secondly, we show the specificity and sensitivity of the SDR for the Abelson tyrosine kinase (ABL1) compared to the serine/threonine protein kinase A, using an enriched chemical library of 128 compounds selected, in part, for activity annotated with ABL1 kinase activity using the Pharos database (3).
(1) A. S. Dixon et al., NanoLuc Complementation Reporter Optimized for Accurate Measurement of Protein Interactions in Cells. ACS Chem Biol 11, 400-408 (2016).
Chemistry & Biology, 19, 1060 - 1072 (2012).
(3) K. J. Kelleher et al., Pharos 2023: an integrated resource for the understudied human proteome. Nucleic Acids Res 51, D1405-D1416 (2023).
PROTOCOL TABLE (as described by Inglese J, Shamu CE and Guy RK. 2007)
SEQUENCE No. (e.g., 1, 2, 3, etc.); […] (e.g., C. elegans, Compounds, Incubation, Read, etc.); VALUE and DESCRIPTION.
1. Reagent. Dispense 4 uL PKA-N-HiBiT enzyme per well at a final enzyme concentration of 10 nM in buffer with 87.5 uM ATP (functional assay) into columns 2-48 of four replicate Greiner 1536-well white,solid bottom high base, medium plates per assay. Dispense respective buffer without enzyme at 4 uL/well in column 1 of assay plates using BioRaptr 2.
2. Compounds. Library compounds added at 23 nL/well by pin transfer. DMSO neutral control and H-89 positive control added at 25 nL/well, transfer by Mosquito dispenser.
3. Incubation. Incubate enzyme and compounds at room temperature for 30 min, protect from light.
4. Reagent. (Functional assay) Transfer 25 nL of kemptide peptide substrate to each well of four replicate kinase assay plates with Mosquito dispenser.
5. Incubation. (Functional assay) Kinase Enzyme incubated with peptide substrate for 3 h at room temperature, protected from light.
6. Reagent. (Functional assay) Add 4 uL/well of Kinase-Glo Plus reagent (Promega) to kinase activity assay plates.
7. Detector. (Functional assay) Luminescence measured using CCD-based camera (ViewLux) with settings as follows: Exposure, 1 sec; Gain, High; Speed, Slow; Binning, 2X.
Inglese J, Shamu CE and Guy RK, Reporting data from high throughput screening of small molecule libraries, Nature Chemical Biology, 2007, 3(8): 438-441. doi.org/10.1038/nchembio0807-438.

Row | Structure (SMILES) | Potency
1 | Cc1ccc(NC(=O)N2CCN(c3nc(N)nc4sc(-c5cccnc5)nc34)CC2)cc1 | inactive
2 | Cc1ccc(C(=O)Nc2ccc(CN3CCN(C)CC3)c(C(F)(F)F)c2)cc1C#Cc1cnc2[nH]ncc2c1 | inactive
3 | COc1ccccc1-c1c[nH]c2ncc(-c3cncc(C(=O)N(C)C)c3)cc12 | inactive
4 | COc1cc2c(cc1OC)-c1[nH]nc(Nc3cccc(F)c3)c1C2 | inactive
5 | CCN1CCN(Cc2ccc(NC(=O)Nc3ccc(Oc4cc(NC)ncn4)cc3)cc2C(F)(F)F)CC1 | inactive
6 | CCN1CCN(Cc2ccc(NC(=O)c3ccc(C)c(NC(=O)c4cncc(-c5cccs5)c4)c3)cc2C(F)(F)F)CC1 | inactive
7 | Cc1cc(Nc2ncc3c(n2)N(C)C(=O)N(c2cc(NC(=O)c4cccc(C(F)(F)F)c4)ccc2C)C3)n(C)n1 | inactive
8 | Cc1cc(C)c(/C=C2\C(=O)Nc3ccccc32)[nH]1 | inactive
9 | CCCCCCCCCCCCc1ccc(S(=O)(=O)Nc2nncs2)cc1 | inactive
10 | CCN1C(=O)CNc2ncc(-c3ccc(-c4ncn[nH]4)nc3C)nc21 | inactive
11 | Nc1ncccc1-c1nc2ccc(-c3ccccc3)nc2n1-c1ccc(C2(N)CCC2)cc1 | inactive
12 | O=C1C(c2c(O)[nH]c3ccccc23)=Nc2ccccc21 | inactive
13 | Cc1ccc(NC(=O)c2ccc(CN3CCN(C)CC3)cc2)cc1Nc1nc(-c2cccnc2)cs1 | inactive
14 | Nc1ncc(-c2cnn(CCO)c2)c2scc(-c3ccc(NC(=O)Nc4cccc(F)c4)cc3)c12 | inactive
15 | Cc1cc(O)c2c(c1)C(=O)c1cc(O)cc(O)c1C2=O | inactive
16 | Cc1cccc(C)c1-n1c(=O)c2cnc(Nc3ccc(N4CCN(C)CC4)cc3)nc2n2c3ccccc3nc12 | inactive
17 | Cn1cc(-c2cc3c(N4CCN(c5ncc([C@@](C)(N)c6ccc(F)cc6)cn5)CC4)ncnn3c2)cn1 | inactive
18 | COC(=O)Nc1ccc(-c2nc(N3CCOCC3)c3cnn(C4CCN(C(=O)OC)CC4)c3n2)cc1 | inactive
19 | O=C(Nc1ccc(OC(F)(F)F)cc1)c1sccc1NCc1ccnc2ccccc12 | inactive
20 | NC(=O)c1cccc(-c2cc(Nc3ccc(OC(F)(F)F)cc3)ncn2)c1 | inactive

Row | Structure (SMILES) | Potency
21 | C[C@@H]1CCNC(=O)c2cc3ccc(C(=O)Nc4nc5ccccc5n4CCCN(C)C)cc3n21 | inactive
22 | CCCCNc1ncc2c(-c3ccc(S(=O)(=O)N4CCOCC4)cc3)nn(C3CCC(O)CC3)c2n1 (stereo not given) | inactive
23 | Cc1ccccc1-n1c([C@H](C)Nc2nc(N)nc3nc[nH]c23)nc2cccc(C)c2c1=O | inactive
24 | C[C@@H]1CN(CC(=O)Nc2ccc3c(c2)Cc2cccc(-c4cc(=O)cc(N5CCOCC5)o4)c2S3)C[C@H](C)O1 | inactive
25 | COc1cc2c(N3CCN(C(=O)Nc4ccc(OC(C)C)cc4)CC3)ncnc2cc1OCCCN1CCCCC1 | inactive
26 | CN1CCN(Cc2ccc(-c3cnc4[nH]cc(-c5ccc6[nH]ccc6c5)c4c3)cc2)CC1 | inactive
27 | O=C(Nc1cc(C(F)(F)F)ccc1N1CCCCC1)c1ccncc1 | inactive
28 | Cc1cc(Nc2ncc3cc(-c4c(Cl)cccc4Cl)c(=O)n(C)c3n2)ccc1F | inactive
29 | Cc1[nH]c2ccccc2c1C1=C(NCCc2ccc(F)cc2)C(=O)N(C)C1=O | inactive
30 | NC1CCC(Nc2nc(Nc3ccc(C(=O)N4CCCCC4)cc3)c3ncn(-c4cccc(F)c4)c3n2)CC1 (stereo not given) | inactive
31 | Cc1cn(-c2cc(F)cc(NC(=O)c3ccc(C)c(Nc4nccc(-c5cccnc5)n4)c3)c2)cn1 | inactive
32 | O=C(NCCO)c1cccc(-c2cc(Nc3ccc(OC(F)(F)F)cc3)ncn2)c1 | inactive
33 | O=C(NOCC(O)CO)c1cc(Br)c(F)c(F)c1Nc1ccc(I)cc1F (stereo not given) | inactive
34 | CN1CCN(C2CCC(n3cc(-c4ccc(Oc5ccccc5)cc4)c4c(N)ncnc43)CC2)CC1 (stereo not given) | inactive
35 | CN1CCN(c2ccc(Nc3ncc4cc(C#N)c(=O)n(C5CCCC5)c4n3)cc2)CC1 | inactive
36 | COc1ccc(CNC(=O)Nc2ncc([N+](=O)[O-])s2)cc1 | inactive
37 | COc1ccc(S(=O)(=O)N(C(C)=O)c2ccccc2/C=C/c2cc[n+]([O-])cc2)cc1 | inactive
38 | Cn1sc(=O)n(Cc2ccccc2)c1=O | inactive
39 | C#Cc1cccc(Nc2ncnc3cc4c(cc23)OCCOCCOCCO4)c1 | inactive
40 | Cc1cc(-c2cc(O)ccc2Cl)cc2nnc(Nc3ccc(OCCN4CCCC4)cc3)nc12 | inactive
